Assay results taken from paper PMC5540273 (PLoS ONE, 2017).

Tests used:
Details in all cases: concentration: 1 μM, replicates: in singlicate; n = 1
EPHA7 = tested on: EPHA7
EPHA8 = tested on: EPHA8
EPHB1 = tested on: EPHB1
EPHB2 = tested on: EPHB2
EPHB3 = tested on: EPHB3
EPHB4 = tested on: EPHB4
EPHB6 = tested on: EPHB6
ERBB2 = tested on: ERBB2
ERBB3 = tested on: ERBB3
ERBB4 = tested on: ERBB4
ERK1 = tested on: T1, ERK1
T1 construct: gene MAPK3

ERK2 = tested on: T2, ERK2
T2 construct: gene MAPK1

ERK3 = tested on: T3, ERK3
T3 construct: gene MAPK6

ERK4 = tested on: T4, ERK4
T4 construct: gene MAPK4

ERK5 = tested on: T5, ERK5
T5 construct: gene MAPK7

ERK8 = tested on: T6, ERK8
T6 construct: gene MAPK15

ERN1 = tested on: ERN1
FAK = tested on: T7, FAK
T7 construct: gene PTK2

FER = tested on: FER
FES = tested on: FES
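Further: KINOMEscan kinase panel screen.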

Row | Compound | %Inh (EPHA7) | %Inh (EPHA8) | %Inh (EPHB1) | %Inh (EPHB2) | %Inh (EPHB3) | %Inh (EPHB4) | %Inh (EPHB6) | %Inh (ERBB2) | %Inh (ERBB3) | %Inh (ERBB4) | %Inh (ERK1) | %Inh (ERK2) | %Inh (ERK3) | %Inh (ERK4) | %Inh (ERK5) | %Inh (ERK8) | %Inh (ERN1) | %Inh (FAK) | %Inh (FER) | %Inh (FES)
1 | Fc1ccc(-c2ncn(C3CCNCC3)c2-c2ccnc(Oc3ccc(-c4ccccc4)cc3)n2)cc1 [SB-245391] | 3% | 8% | 10% | 6% | 16% | 17% | 15% | 62% | 33% | 6% | 47% | 2% | 0% | 15% | 9% | 31% | 45% | 12% | 0% | 27%
2 | COc1cc(Nc2ncc3c(C)nc(-c4cc5ccccc5[nH]4)n3n2)cc(OC)c1OC [GW869516] | 0% | 4% | 58% | 36% | 0% | 47% | 0% | 14% | 26% | 34% | 0% | 0% | 42% | 38% | 7% | 0% | 0% | 6% | 0% | 0%
3 | CN(C)S(=O)(=O)c1cc(-c2ccc3nccc(-c4cccc(S(N)(=O)=O)c4)c3c2)cnc1N [GSK1669921] | 15% | 27% | 31% | 0% | 11% | 16% | 25% | 15% | 0% | 0% | 3% | 0% | 0% | 0% | 0% | 40% | 8% | 0% | 5% | 14%
4 | CCS(=O)(=O)c1ccc(OC)c(Nc2nccc(-c3c(-c4cccc(NC(=O)c5c(F)cccc5F)c4)nn4ncccc34)n2)c1 [GSK326180] | 5% | 24% | 15% | 12% | 100% | 12% | 16% | 99.3% | 0% | 100% | 0% | 5% | 13% | 47% | 0% | 0% | 22% | 0% | 22% | 0%
5 | CCc1ccc(-c2ccc3c(c2)-c2c(cnn2C)S(=O)(=O)N3C)cc1 | 0% | 0% | 0% | 0% | 0% | 1% | 25% | 0% | 0% | 4% | 4% | 6% | 0% | 0% | 0% | 0% | 0% | 38% | 0% | 0%
6 | COc1cc2c(cc1OCCN1CCNCC1)ncc1c3ccc(C#N)cc3[nH]c21 | 0% | 0% | 0% | 2% | 0% | 0% | 55% | 4% | 0% | 28% | 0% | 0% | 0% | 23% | 15% | 12% | 44% | 10% | 0% | 2%
7 | c1ccc(-c2n[nH]cc2Nc2ccnc3ccccc23)nc1 [GW694077] | 11% | 21% | 18% | 0% | 1% | 0% | 0% | 0% | 4% | 0% | 0% | 0% | 7% | 0% | 0% | 25% | 22% | 0% | 0% | 0%
8 | COCCOCCOc1cc2ncc3c4ccc(C#N)cc4[nH]c3c2cc1OC | 11% | 9% | 6% | 23% | 11% | 25% | 56% | 34% | 0% | 0% | 9% | 6% | 2% | 0% | 0% | 36% | 0% | 16% | 0% | 17%
9 | Cl.Cl.NCC(NCc1ccc(-c2ccnc3[nH]ccc23)s1)c1ccccc1 (stereo not shown) [GSK1321565] | 0% | 0% | 13% | 0% | 5% | 7% | 27% | 0% | 19% | 11% | 0% | 0% | 2% | 0% | 2% | 18% | 17% | 19% | 46% | 0%
10 | CSc1cccc2c(-c3ccncn3)c(-c3ccc(F)cc3)nn12 [GW514786] | 9% | 26% | 15% | 0% | 4% | 2% | 20% | 34% | 13% | 0% | 14% | 6% | 0% | 5% | 0% | 0% | 12% | 0% | 17% | 0%
11 | Nc1ncc(-c2cccnc2)c2scc(-c3ccc4c(c3)CCN4C(=O)Cc3ccccc3)c12 [GSK683281] | 19% | 26% | 21% | 9% | 12% | 2% | 98.1% | 1% | 0% | 2% | 0% | 11% | 4% | 21% | 0% | 0% | 35% | 0% | 33% | 0%
12 | O=C(Nc1n[nH]c2nc(-c3ccc(O)cc3)ccc12)C1CC1 [SB-710363] | 0% | 0% | 0% | 16% | 0% | 0% | 38% | 0% | 94.6% | 6% | 0% | 0% | 0% | 0% | 63% | 90.2% | 0% | 0% | 0% | 0%
13 | COc1cccc(NC(=O)NC2CCN(c3ccnc(Nc4cc(OC)c(OC)c(OC)c4)n3)C2)c1 (stereo not shown) [GSK1379763] | 6% | 4% | 11% | 8% | 0% | 7% | 94.3% | 0% | 0% | 30% | 0% | 0% | 7% | 25% | 0% | 0% | 7% | 0% | 0% | 8%
14 | O=C(NC1CCN(c2ccnc(Nc3ccc(F)cc3)n2)C1)c1cc2ccccc2s1 (stereo not shown) [GSK1379716] | 7% | 14% | 9% | 18% | 17% | 15% | 0% | 42% | 22% | 28% | 4% | 23% | 1% | 31% | 0% | 0% | 0% | 0% | 44% | 12%
15 | c1ccc(-c2cnc3nccnn23)cc1 [AH20685] | 0% | 5% | 0% | 0% | 1% | 0% | 1% | 0% | 0% | 0% | 8% | 0% | 0% | 0% | 0% | 0% | 0% | 0% | 0% | 11%
16 | COc1cc(Nc2nccc(N3CCC(NC(=O)c4cc5ccccc5s4)C3)n2)cc(OC)c1OC (stereo not shown) [GSK1379760] | 4% | 17% | 6% | 26% | 5% | 15% | 61% | 6% | 12% | 0% | 12% | 9% | 0% | 0% | 0% | 0% | 6% | 0% | 34% | 0%
17 | Cl.Cl.NCC(NC(=O)c1cc(-c2ccccc2)c(-c2ccnc3[nH]ccc23)s1)c1ccccc1 (stereo not shown) [GSK1321561] | 11% | 50% | 16% | 0% | 7% | 19% | 2% | 58% | 0% | 49% | 6% | 16% | 0% | 8% | 0% | 0% | 0% | 0% | 36% | 0%
